From PubChem BioAssay
In the library only some 1.3% were active in any assay of this set; here they are far more common.
IDE act: human IDE activators in live cells, primary screen, fluorescence polarization, HEK cells, FAbeta-B substrate | FAbeta-B cleavage; 0% vehicle, 100% cell-free pure enzyme wells | activation, % at 5.96 µM | hit rate 0.073% among 340,000 | Insulin-degrading enzyme (Homo sapiens), P14735;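 active = activation above the mean of all tested compounds plus 3 SD, set per screening campaign, cut at about 17% in these data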
PKA-R1A act: activators of PKA-R1A holoenzyme, primary screen, biochemical, fluorescence polarization, Cy5-IP20, bovine R1A, mouse PKAc. PKA-R1A dissociation; scaled: DMSO 0%, 113 µM cGMP 100%. activation, % at 11.4 µM. AID 504707, 2011. hit rate 0.083% among 340,000;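 active = percent activation above the mean of all tested compounds plus 3 SD, cut at about 19% in these data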;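 also: higher means more PKAc released from R1A so a rise in polarization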
eLon inh: inhibitors of E. coli Lon protease, primary screen, biochemical, fluorescence polarization | purified E. coli Lon protease | hit rate 0.42% among 360,000 | inhibition, % at 7.94 µM | AID 602123, 2011; in the data active = inhibition above about 13%, passing the limit was not always enough
Target sequence (P0A9M0 whole entry, looked up): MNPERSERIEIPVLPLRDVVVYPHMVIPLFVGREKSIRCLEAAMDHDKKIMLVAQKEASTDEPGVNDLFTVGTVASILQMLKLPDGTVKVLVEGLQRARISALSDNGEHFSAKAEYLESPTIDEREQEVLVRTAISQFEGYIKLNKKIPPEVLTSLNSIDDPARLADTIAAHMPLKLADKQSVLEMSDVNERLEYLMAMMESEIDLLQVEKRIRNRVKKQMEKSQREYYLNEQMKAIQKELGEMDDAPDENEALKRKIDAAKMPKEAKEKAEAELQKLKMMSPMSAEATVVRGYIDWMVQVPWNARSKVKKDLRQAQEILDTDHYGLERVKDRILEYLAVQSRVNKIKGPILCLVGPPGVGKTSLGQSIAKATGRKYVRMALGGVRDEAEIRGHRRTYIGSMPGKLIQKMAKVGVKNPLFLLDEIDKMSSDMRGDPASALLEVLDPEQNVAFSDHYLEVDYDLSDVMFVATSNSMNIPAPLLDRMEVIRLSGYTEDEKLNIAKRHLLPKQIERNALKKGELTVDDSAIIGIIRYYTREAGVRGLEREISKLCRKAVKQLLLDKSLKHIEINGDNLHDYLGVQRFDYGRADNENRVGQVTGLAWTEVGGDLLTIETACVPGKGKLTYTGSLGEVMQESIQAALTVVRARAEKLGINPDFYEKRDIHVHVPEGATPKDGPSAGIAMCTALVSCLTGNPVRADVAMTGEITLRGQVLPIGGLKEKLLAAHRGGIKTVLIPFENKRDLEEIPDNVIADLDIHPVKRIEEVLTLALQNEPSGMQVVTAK
Rin1-Abl PPI inh: inhibitors of Rin1-Abl protein binding, primary screen, biochemical, TR-FRET | Tyrosine-protein kinase ABL1 (Homo sapiens) + Ras and Rab interactor 1 (Homo sapiens), … | inhibition, % at 7.35 µM | hit rate 0.4% among 360,000; in the data active = inhibition above about 5%, passing the limit was not always enough
PKA-R2B activ: activators of PKA-R2B holoenzyme, primary screen, biochemical, fluorescence polarization, Cy5-IP20, human; hit rate 0.079% among 340,000; PKA-R2B holoenzyme dissociation; R2B truncated from residue 108, S112A mutant; 0% DMSO only, 100% 113 µM cGMP; activation, % at 11.4 µM; cAMP-dependent protein kinase catalytic subunit beta (Homo sapiens) + cAMP-dependent …;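 active = activation above a cutoff set at the mean over all compounds plus 3 SD, cut at about 18% in these data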;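 also: higher means more holoenzyme dissociation and a rise in polarization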
IDE cell inh: human IDE inhibitors in live cells, primary screen, fluorescence polarization, HEK cells, FAbetaB substrate. hit rate 0.41% among 320,000. AID 434962, 2010. FAbetaB cleavage. inhibition, % at 5.59 µM. Insulin-degrading enzyme (Homo sapiens), P14735;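 active = percent inhibition above the average of all tested compounds plus 3 SD, set per screening campaign, cut at about 16% in these data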;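 also: IDE supplied by intact live HEK cells; FP after avidin binding of uncleaved biotin substrate so inhibition keeps polarization high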
E coli Lon conf: E. coli Lon protease inhibitor retest, confirmation, biochemical, fluorescence polarization; shares compounds with eLon inh; purified E. coli Lon; inhibition, % at 7.94 µM; hit rate 31% among 1,400; in the data active = inhibition above about 16%
Of the large screens only hits and unclear results are named; the others gave an inactive call (follow-up assays come after a bar, where shown).

CC(C)C1NC2(C(=O)c3ccccc3C2=O)C2C(=O)N(c3ccc(F)cc3)C(=O)C12 (stereo unspecified)	eLon inh 50 | E coli Lon conf inactive
Cc1ccc(C(=O)NCC(c2ccc(F)cc2)N2CCOCC2)cc1 (stereo unspecified)	none
CN1CCN(c2ccc(Nc3ccnc4cc(Cl)ccc34)cc2)CC1	none
Cc1[nH]c(=O)[nH]c(=O)c1S(=O)(=O)N1CCN(c2ccccc2F)CC1	eLon inh 43.6 | E coli Lon conf inactive
c1ccc(Nc2nc(NCCN3CCOCC3)nc(Nc3ccccc3)n2)cc1	none
COc1ccc(N=NC2=C(O)CC(C)(C)CC2=O)c(OC)c1	eLon inh 22 | E coli Lon conf inactive
CCC1CCCCN1CCCNC(=O)c1ccc2c(c1)c(C)c(C)n2C (stereo unspecified)	none
CC1(C)CC(=O)C2=C(C1)OC1=C(C(=O)CC(C)(C)C1)C2c1ccc(O)cc1O	eLon inh 65 | E coli Lon conf 96
COc1cc(OC)cc(C(=O)Nc2cccc(NC(C)=O)c2)c1	none
Cc1ccsc1C1C=C(c2cccc(Br)c2)Nc2ncnn21 (stereo unspecified)	eLon inh 60, IDE cell inh 25 | E coli Lon conf 66
CCOc1ccc2oc(C(=O)N3CCN(c4ccccn4)CC3)c(C)c2c1	none (no result: IDE cell inh)
Cn1c(-c2ccccc2)c(CCO)c2ccccc21	eLon inh 32 | E coli Lon conf inactive
CN(C)CCNc1oc(COc2cccc(Cl)c2)nc1C#N	eLon inh 20.1 | E coli Lon conf inactive
COc1ccccc1OCC(=O)Nc1ccc(S(=O)(=O)Nc2cc(C)on2)cc1	none
CCN(CC)C(=O)CN(c1ccc2c(c1)OCO2)S(C)(=O)=O	none
CN(C)c1ccc(/C=C/c2cccc[n+]2[O-])cc1	none (no result: IDE act, PKA-R1A act, PKA-R2B activ)
CCOC(=O)c1c2c3c(cccc3n(C)c1=O)C(=O)c1ccccc1-2	eLon inh 144 | E coli Lon conf 65
CC(C)C[C@@H](CN1CCC[C@H]1CN1C(=O)C(=O)NC[C@@H]1Cc1ccc(O)cc1)N1C[C@H](Cc2ccccc2)N(CCc2ccccc2)C(=O)C1=O	eLon inh 11 (no result: IDE act, PKA-R1A act, Rin1-Abl PPI inh, PKA-R2B activ, IDE cell inh) | E coli Lon conf inactive
Clc1ccc(-c2nc3ccc(Cl)cn3c2Cc2ccsc2)cc1	eLon inh 25.3 (no result: IDE act, PKA-R1A act, PKA-R2B activ, IDE cell inh) | E coli Lon conf inactive
Cn1c(=O)c2c(nc(OCc3cccnc3)n2Cc2c(F)cccc2Cl)n(C)c1=O	none
CCCCCC(C)NC(=O)c1cc(S(=O)(=O)N2CCCCC2)ccc1N1CCOCC1 (stereo unspecified)	eLon inh 22.0 | E coli Lon conf inactive
Cc1c(OC(C)C(=O)NCC2CCC(C(=O)O)CC2)ccc2c3c(c(=O)oc12)CCCC3 (stereo unspecified)	none
CSc1nc(-c2ccc(C)cc2)[nH]c1S(=O)(=O)c1ccccc1	none
COc1ccc(C(C(=O)NC2CCCC2)N(CC2CCCO2)C(=O)Cn2nnc(-c3ccc(C)o3)n2)cc1 (stereo unspecified)	eLon inh 18.4 | E coli Lon conf inactive
O=C(NCCS(=O)(=O)N1CCN(c2ccccc2F)CC1)C1CC(=O)N(c2ccc(F)cc2)C1 (stereo unspecified)	eLon inh 74.9 | E coli Lon conf inactive
CC1(C)CC(=O)C=C(c2ccc(F)cc2OCc2ccccc2)C1	none
O=C1OC(Nc2cc(Br)cc3cccnc23)c2ccccc21 (stereo unspecified)	eLon inh 42 | E coli Lon conf inactive
C=CCOc1ccc(CNCC2CCCO2)cc1 (stereo unspecified)	eLon inh 54 | E coli Lon conf inactive
O=C1C(NS(=O)(=O)c2cccs2)=C(N2CCN(c3cccc(Cl)c3)CC2)C(=O)c2ccccc21	eLon inh 19 | E coli Lon conf 32
Cc1ccc(C(=O)N/N=C\c2ccccc2[N+](=O)[O-])cn1	none (no result: IDE cell inh)
CN(Cc1ccccc1)C(=O)Cc1ccccc1	none
Cc1c(C(=O)N2CCCCC2)oc2ccc(Br)cc12	none
CSc1ccccc1NC(=O)CSc1nnnn1-c1ccccc1SC	none
CCc1nnc(NC(=O)C2c3ccccc3Oc3ccccc32)s1	eLon inh 19.0 | E coli Lon conf inactive
CCN(CC)S(=O)(=O)c1ccc(N/N=C(\C)c2ccncc2)c([N+](=O)[O-])c1	none
CC1=NN(c2ccc(C)cc2)C(=O)/C1=C\C=C\c1ccccc1	none
CCN(CC)C(=O)[C@H]1CC(CC(=O)NCCCN(C)C)C(=O)N2CCc3c([nH]c4ccc(OC)cc34)[C@]12C (stereo partly specified)	eLon inh active (no result: IDE cell inh) | E coli Lon conf inactive
CSCCC(NC(=O)c1ccc(Cl)cc1)C(=O)OCC(=O)Nc1ccc(C#N)cc1 (stereo unspecified)	eLon inh 35.4 | E coli Lon conf inactive
CC(C)N(C(=O)CSc1ncnc2sc(-c3ccccc3)cc12)C(C)C	none
Cc1cc(C(=O)CN2C(=O)C(=O)N(Cc3ccccc3)C2=O)c(C)n1CC1COc2ccccc2O1 (stereo unspecified)	none
COc1ccccc1-c1ccc2c(c1)C(C)(Cc1ccc(Cl)cc1)C(=O)N2 (stereo unspecified)	none (no result: IDE act, PKA-R1A act, PKA-R2B activ, IDE cell inh)
COc1cccc(C(=O)OCC(=O)NC2CCCc3ccccc32)c1O (stereo unspecified)	none (no result: IDE cell inh)
Cc1ccsc1C(=O)OCC(=O)Nc1cccc(S(=O)(=O)N2CCCCC2)c1	none (no result: IDE act, IDE cell inh)
CCCC(C(=O)NC1CCCCC1)N(Cc1ccco1)C(=O)CNS(=O)(=O)c1ccccc1 (stereo unspecified)	none
O=c1c(-c2cc3ccccc3o2)[n+]([O-])c2ccccc2n1OCc1ccccn1	eLon inh 20 | E coli Lon conf inactive
Cc1cc(C)n2cc(CSc3ncccc3C(=O)O)nc2n1	none
COc1ccc(/C=C/C(=O)NCC(=O)N/N=C(/C)c2ccc(Cl)cc2)cc1	none
O=C1CC(C(=O)Nc2ccccc2C(=O)O)C(c2ccccc2)O1 (stereo unspecified)	eLon inh 18.5 | E coli Lon conf inactive
CN(CC(=O)N1CCCC1)S(=O)(=O)c1cccc(Cl)c1	none
Cc1cc(Cl)ccc1OC(C)C(=O)NN=C1CCCCCC1 (stereo unspecified)	eLon inh 21 | E coli Lon conf inactive
CCCn1c(NC(=O)CSCC(=O)Nc2cc(C)on2)nc2ccccc21	eLon inh 21.6 | E coli Lon conf inactive
CN(C)CCNc1ccc2ncn3c4ccc(O)cc4c(=O)c1c23	eLon inh active (no result: IDE cell inh) | E coli Lon conf active
CC1(C)CC(=O)C(C(=S)Nc2ccccc2)=C(NC2CC(C)(C)NC(C)(C)C2)C1	eLon inh 59 | E coli Lon conf inactive
